Measurements: the supplement of paper PMC6411743
± gives the standard deviation of the averaged measurements. Of roughly 6,500 targets only a part is listed; those with the largest changes were picked by preference.

Compound: Nc1ncnc2c1ncn2[C@@H]1O[C@H](COP(=O)(O)OP(=O)(O)OP(=O)(O)O)[C@@H](O)[C@H]1O [adenosine triphosphate]
Test: NP40-soluble protein abundance relative to vehicle (solubility fold change) (ratio); higher = more soluble protein in presence of ATP
Method in brief: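 In three independent experiments, Jurkat crude lysate made by Dounce homogenisation was treated for 10 min at room temperature and then 3 min at 37 °C with eight concentrations ranging from 0.1 to 10 mM. It was then solubilised with 0.8% NP40 plus benzonase for 60 min at 4 °C and ultracentrifuged. The supernatant was TMT-labelled for LC-MS/MS, and each value is the fold change against the detergent-processed vehicle for the same replicate, using vsn-normalised intensities.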

UniProt Q9HBH5, sequence (Q9HBH5 whole entry): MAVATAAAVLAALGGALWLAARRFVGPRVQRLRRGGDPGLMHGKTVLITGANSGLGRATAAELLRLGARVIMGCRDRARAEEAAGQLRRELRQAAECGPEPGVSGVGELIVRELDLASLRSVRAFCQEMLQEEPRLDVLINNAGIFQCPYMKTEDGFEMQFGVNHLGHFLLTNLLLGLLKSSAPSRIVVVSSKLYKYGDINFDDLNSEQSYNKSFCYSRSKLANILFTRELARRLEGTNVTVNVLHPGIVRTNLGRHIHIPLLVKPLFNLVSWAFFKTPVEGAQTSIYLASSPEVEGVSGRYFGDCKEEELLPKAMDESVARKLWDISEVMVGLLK
UniProt Q9UG63, sequence (Q9UG63 whole entry): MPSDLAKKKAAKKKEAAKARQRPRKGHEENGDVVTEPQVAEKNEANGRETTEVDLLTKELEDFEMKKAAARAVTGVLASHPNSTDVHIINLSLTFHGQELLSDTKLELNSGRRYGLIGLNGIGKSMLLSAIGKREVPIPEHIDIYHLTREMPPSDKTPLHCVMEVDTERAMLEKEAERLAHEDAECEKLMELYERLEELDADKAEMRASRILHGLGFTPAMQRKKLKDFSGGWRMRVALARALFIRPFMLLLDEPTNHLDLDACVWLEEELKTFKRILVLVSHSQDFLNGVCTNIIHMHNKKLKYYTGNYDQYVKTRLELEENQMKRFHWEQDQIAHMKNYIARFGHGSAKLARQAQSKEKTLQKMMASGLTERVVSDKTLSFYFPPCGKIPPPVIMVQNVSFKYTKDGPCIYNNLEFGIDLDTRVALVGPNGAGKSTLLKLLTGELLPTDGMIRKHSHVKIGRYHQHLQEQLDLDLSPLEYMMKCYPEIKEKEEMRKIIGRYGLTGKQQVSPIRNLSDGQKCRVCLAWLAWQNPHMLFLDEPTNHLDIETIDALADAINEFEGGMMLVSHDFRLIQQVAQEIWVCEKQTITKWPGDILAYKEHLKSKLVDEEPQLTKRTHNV
UniProt Q8WYP5, sequence (Q8WYP5 whole entry): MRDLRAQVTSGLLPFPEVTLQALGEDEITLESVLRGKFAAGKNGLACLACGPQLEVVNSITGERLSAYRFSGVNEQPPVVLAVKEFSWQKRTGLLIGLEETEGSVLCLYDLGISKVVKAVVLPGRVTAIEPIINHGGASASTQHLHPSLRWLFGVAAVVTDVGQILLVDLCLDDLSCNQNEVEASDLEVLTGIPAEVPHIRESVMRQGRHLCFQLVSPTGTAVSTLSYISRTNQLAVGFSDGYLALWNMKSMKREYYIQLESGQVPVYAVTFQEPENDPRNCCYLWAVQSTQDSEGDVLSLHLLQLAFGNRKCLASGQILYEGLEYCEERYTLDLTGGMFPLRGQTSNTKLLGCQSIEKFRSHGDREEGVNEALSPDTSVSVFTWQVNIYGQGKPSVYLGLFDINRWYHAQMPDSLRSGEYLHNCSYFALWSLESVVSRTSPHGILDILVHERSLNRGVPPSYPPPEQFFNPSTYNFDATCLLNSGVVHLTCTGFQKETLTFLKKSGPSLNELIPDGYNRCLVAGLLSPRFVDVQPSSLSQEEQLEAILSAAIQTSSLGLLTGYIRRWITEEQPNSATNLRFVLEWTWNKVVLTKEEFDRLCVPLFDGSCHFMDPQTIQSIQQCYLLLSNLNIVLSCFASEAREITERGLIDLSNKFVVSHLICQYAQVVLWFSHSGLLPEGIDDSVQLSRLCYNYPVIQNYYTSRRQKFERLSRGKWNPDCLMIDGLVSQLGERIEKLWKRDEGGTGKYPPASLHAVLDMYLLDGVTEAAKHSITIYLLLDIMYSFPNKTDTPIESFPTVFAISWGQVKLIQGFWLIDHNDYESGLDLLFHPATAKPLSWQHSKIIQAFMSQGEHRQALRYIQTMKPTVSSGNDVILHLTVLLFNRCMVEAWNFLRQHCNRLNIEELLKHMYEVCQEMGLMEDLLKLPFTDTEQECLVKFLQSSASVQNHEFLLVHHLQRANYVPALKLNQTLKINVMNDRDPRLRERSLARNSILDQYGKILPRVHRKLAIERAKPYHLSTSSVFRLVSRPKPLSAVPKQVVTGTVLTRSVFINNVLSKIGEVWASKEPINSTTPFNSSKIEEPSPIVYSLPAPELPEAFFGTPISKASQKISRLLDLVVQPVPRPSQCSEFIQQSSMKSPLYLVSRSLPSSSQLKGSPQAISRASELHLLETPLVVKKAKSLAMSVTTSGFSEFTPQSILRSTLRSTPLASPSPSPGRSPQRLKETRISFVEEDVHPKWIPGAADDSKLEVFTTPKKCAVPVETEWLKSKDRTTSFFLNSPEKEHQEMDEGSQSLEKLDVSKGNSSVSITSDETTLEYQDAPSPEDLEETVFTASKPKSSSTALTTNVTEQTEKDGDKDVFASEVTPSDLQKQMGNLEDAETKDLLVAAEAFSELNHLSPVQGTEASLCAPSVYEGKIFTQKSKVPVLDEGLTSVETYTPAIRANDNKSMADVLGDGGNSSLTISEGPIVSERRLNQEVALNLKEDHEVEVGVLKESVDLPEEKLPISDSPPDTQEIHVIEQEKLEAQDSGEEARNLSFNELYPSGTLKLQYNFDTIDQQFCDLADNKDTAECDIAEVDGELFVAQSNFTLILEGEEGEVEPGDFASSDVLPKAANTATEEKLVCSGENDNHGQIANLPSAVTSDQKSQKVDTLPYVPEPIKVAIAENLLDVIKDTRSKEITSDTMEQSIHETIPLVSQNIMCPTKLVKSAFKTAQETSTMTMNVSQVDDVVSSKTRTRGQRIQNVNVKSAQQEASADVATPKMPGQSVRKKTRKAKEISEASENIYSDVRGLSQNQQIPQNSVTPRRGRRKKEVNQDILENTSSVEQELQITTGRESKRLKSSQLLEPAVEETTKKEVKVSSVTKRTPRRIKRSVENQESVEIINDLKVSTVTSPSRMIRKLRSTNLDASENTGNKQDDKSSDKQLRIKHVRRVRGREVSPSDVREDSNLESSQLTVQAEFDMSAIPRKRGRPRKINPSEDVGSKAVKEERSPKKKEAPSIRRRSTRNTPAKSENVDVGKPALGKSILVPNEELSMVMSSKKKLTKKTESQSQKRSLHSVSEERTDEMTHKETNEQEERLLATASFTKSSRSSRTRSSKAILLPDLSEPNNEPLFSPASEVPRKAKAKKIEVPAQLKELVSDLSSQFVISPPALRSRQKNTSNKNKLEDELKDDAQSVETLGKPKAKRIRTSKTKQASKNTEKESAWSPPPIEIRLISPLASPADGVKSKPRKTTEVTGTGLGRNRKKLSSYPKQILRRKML
UniProt Q9HAJ7, sequence (Q9HAJ7 whole entry): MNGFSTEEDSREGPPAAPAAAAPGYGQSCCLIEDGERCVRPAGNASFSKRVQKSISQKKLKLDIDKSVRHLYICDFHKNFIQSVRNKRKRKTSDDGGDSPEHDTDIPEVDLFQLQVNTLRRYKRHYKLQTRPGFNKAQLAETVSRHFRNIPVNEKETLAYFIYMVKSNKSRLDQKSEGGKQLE
UniProt Q92833, sequence (Q92833 whole entry): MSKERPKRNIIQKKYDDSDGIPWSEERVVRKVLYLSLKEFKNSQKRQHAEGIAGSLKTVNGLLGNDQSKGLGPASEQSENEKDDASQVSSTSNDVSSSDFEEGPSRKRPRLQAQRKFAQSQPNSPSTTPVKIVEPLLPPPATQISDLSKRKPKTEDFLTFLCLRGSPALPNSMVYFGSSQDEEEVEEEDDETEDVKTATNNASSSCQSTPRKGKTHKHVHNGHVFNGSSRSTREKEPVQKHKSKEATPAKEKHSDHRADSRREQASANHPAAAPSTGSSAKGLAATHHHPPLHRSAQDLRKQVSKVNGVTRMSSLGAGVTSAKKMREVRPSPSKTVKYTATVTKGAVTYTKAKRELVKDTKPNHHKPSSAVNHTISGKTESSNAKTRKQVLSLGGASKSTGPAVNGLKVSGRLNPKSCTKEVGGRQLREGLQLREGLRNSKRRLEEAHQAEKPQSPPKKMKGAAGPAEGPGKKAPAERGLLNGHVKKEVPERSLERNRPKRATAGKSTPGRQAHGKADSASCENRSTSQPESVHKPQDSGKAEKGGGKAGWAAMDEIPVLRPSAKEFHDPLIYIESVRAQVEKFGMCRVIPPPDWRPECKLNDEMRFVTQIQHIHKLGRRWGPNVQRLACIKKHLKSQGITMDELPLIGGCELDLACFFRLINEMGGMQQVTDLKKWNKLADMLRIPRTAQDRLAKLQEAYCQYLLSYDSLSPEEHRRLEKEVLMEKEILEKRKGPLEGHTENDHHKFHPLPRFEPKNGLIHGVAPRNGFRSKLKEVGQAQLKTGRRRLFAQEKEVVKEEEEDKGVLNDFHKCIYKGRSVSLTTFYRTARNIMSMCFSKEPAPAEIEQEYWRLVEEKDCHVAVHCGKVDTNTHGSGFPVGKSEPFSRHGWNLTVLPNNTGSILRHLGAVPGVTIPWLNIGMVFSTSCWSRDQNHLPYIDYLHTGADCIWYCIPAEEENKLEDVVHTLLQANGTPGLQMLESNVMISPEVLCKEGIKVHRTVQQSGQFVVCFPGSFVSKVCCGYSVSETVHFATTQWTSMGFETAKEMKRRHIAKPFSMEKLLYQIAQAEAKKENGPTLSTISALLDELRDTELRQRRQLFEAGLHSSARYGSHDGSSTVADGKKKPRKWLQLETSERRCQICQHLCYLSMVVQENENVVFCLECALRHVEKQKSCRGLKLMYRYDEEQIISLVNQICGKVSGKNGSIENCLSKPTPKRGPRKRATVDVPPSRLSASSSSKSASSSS
UniProt Q9BVC6, sequence (Q9BVC6 whole entry): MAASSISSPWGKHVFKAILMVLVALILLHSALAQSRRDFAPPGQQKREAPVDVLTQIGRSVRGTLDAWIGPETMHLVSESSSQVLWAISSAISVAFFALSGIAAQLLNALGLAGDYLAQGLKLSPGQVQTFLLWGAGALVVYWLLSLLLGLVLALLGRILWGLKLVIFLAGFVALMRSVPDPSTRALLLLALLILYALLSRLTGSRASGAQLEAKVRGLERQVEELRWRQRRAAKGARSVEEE
UniProt Q9BTL3, sequence (Q9BTL3 whole entry): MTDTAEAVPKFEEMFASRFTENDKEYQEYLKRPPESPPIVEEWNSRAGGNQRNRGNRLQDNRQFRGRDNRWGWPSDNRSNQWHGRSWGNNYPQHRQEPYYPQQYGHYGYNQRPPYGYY

Target	NP40-soluble protein abundance (concentration: 1mM)	NP40-soluble protein abundance (concentration: 2mM)	NP40-soluble protein abundance (concentration: 4mM)	NP40-soluble protein abundance (concentration: 6mM)	NP40-soluble protein abundance (concentration: 8mM)	NP40-soluble protein abundance (concentration: 10mM)
RABEP2 (UniProt Q9H5N1)	0.967 ± 0.062	0.941 ± 0.036	0.929 ± 0.035	0.956 ± 0.046	0.905 ± 0.011	0.901 ± 0.039
RPGR (UniProt Q92834)	1.03 ± 0.099	1.08 ± 0.039	1.05 ± 0.036	1.07 ± 0.067	1.067 ± 0.0066	1.05 ± 0.013
UniProt Q96AT9|Q96AT9-2	1.06 ± 0.092	1.07 ± 0.047	1.06 ± 0.075	1.05 ± 0.073	0.991 ± 0.064	0.993 ± 0.048
UniProt Q9GZP9|I3L1T3	0.935 ± 0.091	0.903 ± 0.083	0.946 ± 0.13	0.887 ± 0.12	0.944 ± 0.068	0.916 ± 0.11
UniProt Q96JM3	1.02 ± 0.043	1.02 ± 0.042	1.03 ± 0.048	1.12 ± 0.037	1.1 ± 0.039	1.12 ± 0.025
UniProt Q92833|Q92833-2	1.33 ± 0.27	1.32 ± 0.34	1.48 ± 0.51	1.49 ± 0.48	1.59 ± 0.63	1.76 ± 0.69
UniProt Q9UEY8|Q9UEY8-2	1.01 ± 0.019	1.02 ± 0.018	1.01 ± 0.014	1.02 ± 0.035	0.99 ± 0.023	1.004 ± 0.0086
UniProt Q96GM8|Q96GM8-2	1.06 ± 0.095	1.22 ± 0.14	1.35 ± 0.12	1.38 ± 0.12	1.53 ± 0.13	1.82 ± 0.32
TMEM109 (UniProt Q9BVC6)	0.943 ± 0.051	0.962 ± 0.066	0.999 ± 0.082	0.915 ± 0.03	0.955 ± 0.046	0.91 ± 0.074
UniProt Q9HCM7	1.71 ± 0.25	1.84 ± 0.31	2.2 ± 0.52	2.13 ± 0.52	2.62 ± 0.69	2.78 ± 0.79
IRAK4 (UniProt Q9NWZ3)	1.02 ± 0.042	1.03 ± 0.045	1.01 ± 0.051	0.985 ± 0.057	0.996 ± 0.043	0.988 ± 0.047
DHRS4 (UniProt Q9BTZ2)	0.9895 ± 0.0086	0.987 ± 0.019	0.989 ± 0.043	0.956 ± 0.028	0.968 ± 0.035	0.988 ± 0.018
UniProt Q9NUL3-3|Q9NUL3-8|A0A0A0MTD1|E7EPX0|E7EVJ4|F8VPI7|A0A0A0MTC5|E9PH62|Q9NUL3|Q9NUL3-2	0.971 ± 0.048	1.11 ± 0.13	1.02 ± 0.057	1.11 ± 0.15	1.16 ± 0.099	1.3 ± 0.11
MRPL38 (UniProt Q96DV4)	1.04 ± 0.035	0.869 ± 0.076	0.87 ± 0.08	0.925 ± 0.3	0.86 ± 0.15	0.839 ± 0.15
UniProt Q96NT0|B8ZZ99	0.832 ± 0.11	0.87 ± 0.12	0.886 ± 0.061	0.84 ± 0.16	0.863 ± 0.11	0.849 ± 0.16
RDH14 (UniProt Q9HBH5)	0.997 ± 0.049	1.01 ± 0.0098	1.03 ± 0.043	0.998 ± 0.056	1.05 ± 0.037	1.01 ± 0.035
UniProt Q92576|Q92576-2	1.05 ± 0.052	1.07 ± 0.056	1.12 ± 0.051	1.22 ± 0.11	1.2 ± 0.048	1.24 ± 0.073
PUS7 (UniProt Q96PZ0)	0.969 ± 0.059	0.974 ± 0.057	0.967 ± 0.034	0.941 ± 0.076	0.963 ± 0.03	0.968 ± 0.036
UniProt Q9BTX1|Q9BTX1-2|Q9BTX1-5|Q9BTX1-6	1.01 ± 0.076	1.01 ± 0.071	1.03 ± 0.1	0.996 ± 0.13	1.06 ± 0.044	1.08 ± 0.084
SAP30L (UniProt Q9HAJ7)	1.0942 ± 0.00039	1.12 ± 0.069	1.13 ± 0.092	1.185 ± 0.0041	1.11 ± 0.13	1.07 ± 0.082

Target	NP40-soluble protein abundance (concentration: 1mM)	NP40-soluble protein abundance (concentration: 2mM)	NP40-soluble protein abundance (concentration: 4mM)	NP40-soluble protein abundance (concentration: 6mM)	NP40-soluble protein abundance (concentration: 8mM)	NP40-soluble protein abundance (concentration: 10mM)
UniProt Q9BTL3	0.928 ± 0.13	0.882 ± 0.066	0.95 ± 0.059	1 ± 0.11	0.888 ± 0.028	0.869 ± 0.059
UniProt Q9H6R4|Q9H6R4-4|A0A0A0MRW6|Q9H6R4-2	1.08 ± 0.049	1.03 ± 0.018	1.28 ± 0.027	1.31 ± 0.041	1.39 ± 0.15	1.72 ± 0.15
PGAM5 (UniProt Q96HS1)	1.1 ± 0.037	1.14 ± 0.083	1.3 ± 0.06	1.48 ± 0.16	1.64 ± 0.089	1.72 ± 0.11
UBAC1 (UniProt Q9BSL1)	0.988 ± 0.025	1 ± 0.025	1.03 ± 0.033	1.04 ± 0.061	0.965 ± 0.034	0.98 ± 0.038
UniProt Q8WYP5|Q8WYP5-2|Q8WYP5-3	1.13 ± 0.037	1.16 ± 0.048	1.28 ± 0.079	1.38 ± 0.096	1.42 ± 0.12	1.53 ± 0.13
ITPKC (UniProt Q96DU7)	0.986 ± 0.048	0.971 ± 0.041	1.0284 ± 0.00016	0.857 ± 0.11	0.886 ± 0.026	0.883 ± 0.019
UniProt Q9H0S4|Q9H0S4-2	1.18 ± 0.12	1.23 ± 0.072	1.44 ± 0.03	1.5 ± 0.09	1.79 ± 0.073	1.99 ± 0.11
UniProt Q9NNW7|Q9NNW7-2	1.01 ± 0.04	0.942 ± 0.011	0.983 ± 0.067	0.951 ± 0.02	0.949 ± 0.057	0.958 ± 0.1
UniProt Q9UBF8-2	0.962 ± 0.044	0.961 ± 0.065	0.9581 ± 0.0056	0.938 ± 0.011	0.9049 ± 0.007	0.928 ± 0.026
UniProt Q9HDC9	1.03 ± 0.13	1 ± 0.11	0.936 ± 0.039	0.903 ± 0.13	0.953 ± 0.06	0.953 ± 0.079
UniProt Q99653	0.961 ± 0.041	0.989 ± 0.011	0.983 ± 0.029	0.965 ± 0.054	0.961 ± 0.059	0.931 ± 0.037
DSCC1 (UniProt Q9BVC3)	1.04 ± 0.038	1.06 ± 0.011	1.03 ± 0.018	1.01 ± 0.021	1.077 ± 0.0062	1.05 ± 0.037
ZNF48 (UniProt Q96MX3)	1.11 ± 0.069	1.13 ± 0.034	1.21 ± 0.077	1.31 ± 0.15	1.34 ± 0.12	1.4 ± 0.12
COG8 (UniProt Q96MW5)	0.938 ± 0.057	0.917 ± 0.029	0.937 ± 0.048	0.898 ± 0.068	0.902 ± 0.06	0.975 ± 0.054
UniProt Q96GN5|Q96GN5-4|Q96GN5-2	1.09 ± 0.19	1.16 ± 0.23	1.23 ± 0.36	1.29 ± 0.35	1.34 ± 0.41	1.42 ± 0.57
UniProt Q96LT9|Q96LT9-2	1.31 ± 0.027	1.46 ± 0.034	1.75 ± 0.15	1.95 ± 0.12	1.78 ± 0.02	2.06 ± 0.096
UniProt Q9UBS0	1.1 ± 0.063	1.11 ± 0.082	1.12 ± 0.088	1.05 ± 0.053	1.15 ± 0.14	1.09 ± 0.11
SRPK1 (UniProt Q96SB4)	1.31 ± 0.091	1.39 ± 0.079	1.5 ± 0.099	1.63 ± 0.12	1.67 ± 0.083	1.74 ± 0.11
DNAJC9 (UniProt Q8WXX5)	1.04 ± 0.024	1.13 ± 0.012	1.34 ± 0.04	1.55 ± 0.057	1.73 ± 0.12	1.76 ± 0.1
UniProt Q9NVR5	0.965 ± 0.028	0.98 ± 0.039	1 ± 0.047	1.04 ± 0.065	1.01 ± 0.12	0.967 ± 0.044

Target	NP40-soluble protein abundance (concentration: 1mM)	NP40-soluble protein abundance (concentration: 2mM)	NP40-soluble protein abundance (concentration: 4mM)	NP40-soluble protein abundance (concentration: 6mM)	NP40-soluble protein abundance (concentration: 8mM)	NP40-soluble protein abundance (concentration: 10mM)
MRPL16 (UniProt Q9NX20)	1.17 ± 0.12	1.08 ± 0.11	1.06 ± 0.16	1.11 ± 0.38	1.08 ± 0.18	0.981 ± 0.14
LUC7L (UniProt Q9NQ29)	2.7 ± 0.14	2.9 ± 0.11	2.86 ± 0.17	3.28 ± 0.17	2.93 ± 0.17	3.11 ± 0.15
PAAF1 (UniProt Q9BRP4)	1.02 ± 0.037	1.04 ± 0.02	1.01 ± 0.072	0.982 ± 0.02	0.977 ± 0.011	1.01 ± 0.023
QTRT1 (UniProt Q9BXR0)	1.01 ± 0.12	0.995 ± 0.091	1.02 ± 0.049	0.925 ± 0.14	0.994 ± 0.049	0.985 ± 0.051
UniProt Q96N16|Q96N16-2	1.17 ± 0.24	1.27 ± 0.16	1.28 ± 0.24	1.37 ± 0.19	1.27 ± 0.23	1.36 ± 0.17
UniProt Q969M3|Q969M3-3	0.981 ± 0.16	0.97 ± 0.19	0.974 ± 0.22	0.987 ± 0.24	0.961 ± 0.19	0.996 ± 0.19
NCOA5 (UniProt Q9HCD5)	1.09 ± 0.031	1.22 ± 0.056	1.49 ± 0.062	1.85 ± 0.12	2.23 ± 0.12	2.76 ± 0.14
UniProt Q9BS26	0.982 ± 0.043	0.956 ± 0.035	0.943 ± 0.057	0.945 ± 0.067	0.952 ± 0.06	0.941 ± 0.054
UniProt Q9BTE6|Q9BTE6-3	0.947 ± 0.046	0.965 ± 0.018	0.932 ± 0.015	0.964 ± 0.067	0.928 ± 0.036	0.958 ± 0.025
UniProt Q9UG63|Q9UG63-2	1.09 ± 0.033	1.15 ± 0.039	1.42 ± 0.019	1.67 ± 0.095	2.16 ± 0.093	2.59 ± 0.25
UniProt Q9NZC7|Q9NZC7-2	1.028 ± 0.01	1.04 ± 0.073	1.04 ± 0.1	1.08 ± 0.13	1.06 ± 0.073	1.2 ± 0.29
UniProt Q9NVX7-2|A0A075B6T4|Q9NVX7	1 ± 0.072	1.02 ± 0.066	1 ± 0.11	0.957 ± 0.095	1.05 ± 0.065	0.975 ± 0.036
SACS (UniProt Q9NZJ4)	1.09 ± 0.08	1.04 ± 0.072	1.08 ± 0.056	0.991 ± 0.075	1.102 ± 0.01	1.05 ± 0.042
MRPS31 (UniProt Q92665)	0.994 ± 0.058	0.93 ± 0.066	0.871 ± 0.062	0.923 ± 0.14	0.865 ± 0.088	0.857 ± 0.073
UniProt Q9NYK6|Q9NYK6-3	1.09 ± 0.13	1.02 ± 0.026	1.04 ± 0.011	1.05 ± 0.089	0.99 ± 0.066	1.05 ± 0.026
EIF2AK4 (UniProt Q9P2K8)	1.04 ± 0.096	1.02 ± 0.078	1.02 ± 0.071	0.967 ± 0.073	1.03 ± 0.056	1.03 ± 0.082
PECR (UniProt Q9BY49)	0.965 ± 0.093	0.966 ± 0.037	0.994 ± 0.073	0.984 ± 0.076	1.02 ± 0.053	1.05 ± 0.033
UniProt Q96CN4|Q96CN4-2	0.985 ± 0.035	1.02 ± 0.061	1.13 ± 0.21	1.1 ± 0.084	1 ± 0.034	1.05 ± 0.059
FUT8 (UniProt Q9BYC5)	1 ± 0.035	0.987 ± 0.052	1.02 ± 0.025	0.9889 ± 0.0069	1.04 ± 0.045	1.01 ± 0.039
CCDC124 (UniProt Q96CT7)	1.08 ± 0.15	1.14 ± 0.089	1.3 ± 0.2	1.56 ± 0.2	1.64 ± 0.1	1.96 ± 0.36
